Entries with a potency or affinity are not part of this list. The source made the active and inactive calls.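 Rule for the calls: active = signal drops and a fitted half-effect dose is at or below ten times that sample's top valid dose; inconclusive = flat fit with a moderate drop, or a poor fit; inactive = the rest.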

This assay is described as follows: LuxS/LuxPQ-dependent luminescence inhibition, V. harveyi – dry powder, set 2, dose response (AID 493072).

As to `CCc1ccc(C(=O)Nc2ccc(Br)cn2)cc1`, the call was inactive.

For the origin of these results see PubChem BioAssay AID493072 (Broad Institute, 2011).
